# Test results as given in PubChem BioAssay (NCATS).
# Records with an inconclusive call do not appear. Entries that show only a call come without a potency. Calls of active or inactive are those of the source. Calls follow the shape of the dose curve; as a rule, active = well fitted curve in the direction sought with a large enough effect; inconclusive = small, poorly fitted or top-dose-only effect, or another doubt; inactive = no such curve, though single readings can be large; an effect the other way counts as inactive or inconclusive.
# Target: Aldehyde dehydrogenase, mitochondrial (Homo sapiens) (UniProt P05091)
# Assay: qHTS for Inhibitors of the Aldehyde Dehydrogenase Family (ALDH2) Primary screen (AID 2061308); also: nearly all actives have a fitted effect of over 55% in size
# Details: ALDH2 enzyme inhibition qHTS, 1536-well; series mostly up to 56 µM
# Potency is read from the fitted curve at half-maximal effect.
row,Structure (SMILES),Potency
1,O=S(=O)(c1ccccc1)N1CCN(c2nc(-c3ccc(Br)cc3)cs2)CC1,inactive
2,N#Cc1c(-c2cccc(Cl)c2)no[n+]1[O-],8.91 µM (active)
3,Cc1cc(-c2nnc3n2CCCC3)c(C)n1-c1ccccc1,inactive
4,Cc1ccnc(CC(=S)N2CCN(c3cccc(C(F)(F)F)c3)CC2)c1,inactive
5,CCOc1ccc(CCNC(=O)c2cc3c(s2)CCC3)cc1OCC,inactive
6,O=C(Nc1nc(-c2ccccc2)cs1)c1ccncc1NS(=O)(=O)c1ccc(Cl)cc1,inactive
7,COc1ccc(C2Nc3ccccc3C(=O)N2CCc2ccc(Cl)cc2Cl)cc1COc1ccc(NC(C)=O)cc1 (stereo not given),inactive
8,CN(C)CCCNc1ccc(NC(=O)c2cccs2)cn1,inactive
9,COc1cc2ncnc(N(C)Cc3csc(C)n3)c2cc1-c1ccc2c(c1)OCO2,inactive
10,Cc1cc(-c2nnc3n2CCCCC3)c(C)n1-c1ccc(Cl)c(Cl)c1,inactive
11,Cc1cnc(-c2ccccc2C2COC2)nc1NCc1ccc(-n2ccnn2)cc1,inactive
12,COc1ccc(C2Nc3ccccc3C(=O)N2CCc2ccccc2)cc1COc1ccc(NC(C)=O)cc1 (stereo not given),inactive
13,CCCCN(C)C(=O)Cn1nc(-c2ccc(Cl)cc2)ccc1=O,inactive
14,Nc1ccccc1OC1=NS(=O)(=O)c2ccccc21,2.51 µM (active)
15,FC(F)(F)c1ccc(-c2ccc(CNc3nc(-c4ccccc4C(F)(F)F)nc4ccccc34)cc2)cn1,inactive
16,O=C([C@H](Cc1ccc(O[S+](=O)([O-])c2cccnc2)cc1)N[S+](=O)([O-])c1cccc2cnccc12)N1CCN(c2ccccc2)CC1,inactive
17,COc1ccc(NC(=O)CN(C)C(=O)c2cc3c(s2)CCC3)cc1,inactive
18,O=C([C@H](Cc1ccc(O[S+](=O)([O-])c2cccnc2)cc1)N[S+](=O)([O-])c1ccccn1)N1CCN(c2ccccc2)CC1,inactive
19,COc1ccc(C2=Nn3c(nnc3-c3ccc(OC)cc3)SC2)cc1,inactive
20,CN(CC(=O)O)c1ncnc2ccc(-c3ccc4c(c3)OCO4)cc12,inactive

row,Structure (SMILES),Potency
1,CN(C)CCCNC(=O)c1ccc(-c2cnc3c(O)cccc3c2)cc1,inactive
2,COc1ccc(C2=Nn3c(nnc3-c3cccc(OC)c3OC)SC2)c(OC)c1,inactive
3,COc1ccc(C2=Nn3c(nnc3-c3cc(OC)ccc3OC)SC2)cc1,inactive
4,N#Cc1nc(Nc2cccc(Cl)c2)nc(NC2CCCC2)n1,inactive
5,O=[S+]([O-])(Nc1ccc(-c2nc3ccccc3[nH]2)cc1)c1ccc2c(c1)OCO2,inactive
6,O=C(Nc1cncc(Cc2ccccc2)c1)c1ccc(-c2cccc([N+](=O)[O-])c2)o1,inactive
7,CSc1ccc(-c2cnc(N3CCC(C(N)=O)CC3)s2)cc1,inactive
8,O=C(O)C1CCN(c2ncc(-c3ccc4c(c3)OCCCO4)s2)CC1,inactive
9,CCOC(=O)c1ccc(-n2cccc2/C=C2\NC(=O)NC2=O)cc1,inactive
10,O=C(NCCCCc1ccccc1)C1CCN(c2nc(-c3ccc(Br)cc3)cs2)CC1,inactive
11,O=C(CN1C(=O)N/C(=C\c2cn(-c3cccc(C(=O)O)c3)cn2)C1=O)Nc1ccccc1Cl,inactive
12,Cc1nc(-c2ccccc2)oc1-c1ccc2ncnc(NCc3ncc[nH]3)c2c1,inactive
13,Cc1cc(C)nc(NC(=S)N2CC3CN(c4ncc(C(F)(F)F)cc4Cl)CC3C2)c1 (stereo not given),2.51 µM (active)
14,FC(F)Oc1ccc(C2=Nn3c(nnc3-c3ccccc3C(F)(F)F)SC2)cc1OCC1CC1,inactive
15,O=C(Nc1nc(-c2ccccc2)cs1)c1ccncc1NS(=O)(=O)c1ccccc1Cl,inactive
16,COc1ccc(C2Nc3ccccc3C(=O)N2Cc2ccco2)cc1COc1ccc(NC(C)=O)cc1 (stereo not given),inactive
17,Cc1[nH]c2ccccc2c1C1=C(NCCc2ccc(F)cc2)C(=O)N(C)C1=O,inactive
18,N#Cc1nc(Nc2ccc3ccccc3c2)nc(NC2CCCC2)n1,inactive
19,O=C(Nc1nc(-c2ccccc2)cs1)c1ccncc1NS(=O)(=O)c1ccc2ccccc2c1,inactive
20,CN1CCN(c2ccc(Nc3nn4c(=O)c5ccccc5nc4s3)cc2)CC1,inactive

# Target: Retinal dehydrogenase 2 (Homo sapiens) (UniProt O94788)
# Assay: qHTS for Inhibitors of the Aldehyde Dehydrogenase Family (ALDH1A2) Confirmation screens (AID 2061314); also: nearly all actives have a fitted effect of over 65% in size
# Details: ALDH1A2 enzyme inhibition qHTS confirmation; series mostly up to 45.9 µM
row,Structure (SMILES),Potency
1,O=S(=O)(c1ccccc1)N1CCN(c2nc(-c3ccc(Br)cc3)cs2)CC1,inactive
2,N#Cc1c(-c2cccc(Cl)c2)no[n+]1[O-],5.04 µM (active)
3,Cc1cc(-c2nnc3n2CCCC3)c(C)n1-c1ccccc1,inactive
4,Cc1ccnc(CC(=S)N2CCN(c3cccc(C(F)(F)F)c3)CC2)c1,12.7 µM (active)
5,CCOc1ccc(CCNC(=O)c2cc3c(s2)CCC3)cc1OCC,14.2 µM (active)
6,O=C(Nc1nc(-c2ccccc2)cs1)c1ccncc1NS(=O)(=O)c1ccc(Cl)cc1,10.1 µM (active)
7,CN(C)CCCNc1ccc(NC(=O)c2cccs2)cn1,5.65 µM (active)
8,COc1cc2ncnc(N(C)Cc3csc(C)n3)c2cc1-c1ccc2c(c1)OCO2,inactive
9,Cc1cc(-c2nnc3n2CCCCC3)c(C)n1-c1ccc(Cl)c(Cl)c1,20.1 µM (active)
10,Nc1ccccc1OC1=NS(=O)(=O)c2ccccc21,inactive
11,FC(F)(F)c1ccc(-c2ccc(CNc3nc(-c4ccccc4C(F)(F)F)nc4ccccc34)cc2)cn1,25.2 µM (active)
12,O=C([C@H](Cc1ccc(O[S+](=O)([O-])c2cccnc2)cc1)N[S+](=O)([O-])c1ccccn1)N1CCN(c2ccccc2)CC1,7.98 µM (active)
13,COc1ccc(C2=Nn3c(nnc3-c3ccc(OC)cc3)SC2)cc1,inactive
14,CN(C)CCCNC(=O)c1ccc(-c2cnc3c(O)cccc3c2)cc1,inactive
15,COc1ccc(C2=Nn3c(nnc3-c3cccc(OC)c3OC)SC2)c(OC)c1,inactive
16,COc1ccc(C2=Nn3c(nnc3-c3cc(OC)ccc3OC)SC2)cc1,inactive
17,O=[S+]([O-])(Nc1ccc(-c2nc3ccccc3[nH]2)cc1)c1ccc2c(c1)OCO2,15.9 µM (active)
18,O=C(Nc1cncc(Cc2ccccc2)c1)c1ccc(-c2cccc([N+](=O)[O-])c2)o1,12.7 µM (active)
19,O=C(NCCCCc1ccccc1)C1CCN(c2nc(-c3ccc(Br)cc3)cs2)CC1,inactive
20,O=C(CN1C(=O)N/C(=C\c2cn(-c3cccc(C(=O)O)c3)cn2)C1=O)Nc1ccccc1Cl,inactive
21,Cc1cc(C)nc(NC(=S)N2CC3CN(c4ncc(C(F)(F)F)cc4Cl)CC3C2)c1 (stereo not given),inactive
22,FC(F)Oc1ccc(C2=Nn3c(nnc3-c3ccccc3C(F)(F)F)SC2)cc1OCC1CC1,17.9 µM (active)
23,N#Cc1nc(Nc2ccc3ccccc3c2)nc(NC2CCCC2)n1,22.5 µM (active)
24,O=C(Nc1nc(-c2ccccc2)cs1)c1ccncc1NS(=O)(=O)c1ccc2ccccc2c1,7.12 µM (active)
25,CN1CCN(c2ccc(Nc3nn4c(=O)c5ccccc5nc4s3)cc2)CC1,14.2 µM (active)
